Measured values as given in the supplement of paper PMC13380429.

System: Vero E6 infected with SARS-CoV-2
Assay: inhibition of SARS-CoV-2 cytopathic effect; higher = more antiviral protection, active = above 15
Conditions: 48 h

Measured: inhibition of SARS-CoV-2 cytopathic effect

O=C(O)Cn1c2c(c3cc(F)ccc31)CN(C(=O)c1cccc3ccccc13)CC2 [setipiprant]
inactive: 1 nM -1.54% | 8.33 nM -1.86% | 100 nM -0.37% | 833.33 nM -0.82% | 10000 nM -0.76%

N=C(N)c1ccc(/C=C/c2ccc(C(=N)N)cc2O)cc1 [hydroxystilbamidine]
inactive: 1 nM -3.2% | 8.33 nM -1.76% | 100 nM -5.12% | 833.33 nM -3.2% | 10000 nM -1.16%

CCCCN(CCCC)C(=O)CN1C[C@H](c2ccc3c(c2)OCO3)[C@@H](C(=O)O)[C@@H]1c1ccc(OC)cc1 [atrasentan]
inactive: 1 nM 0.53% | 8.33 nM 1.72% | 100 nM 1.15% | 833.33 nM 2.37% | 10000 nM 1.46%

O=C(Nc1ccccc1C(=O)NC1CCCCNC1=O)c1cc2ccccc2s1 (stereo not given)
inactive: 1 nM -1.69% | 8.33 nM -3.72% | 100 nM -3.22% | 833.33 nM -1.52% | 10000 nM -0.14%

C#C[C@]1(OC(=O)CCCCCC)CC[C@H]2[C@@H]3CCC4=CC(=O)CC[C@@H]4[C@H]3CC[C@@]21C [norethisterone-enanthate]
inactive: 1 nM 2.31% | 8.33 nM 0.16% | 100 nM 0.91% | 833.33 nM -1.87% | 10000 nM -1.58%

CCCCCC(=O)O[C@]1(C(C)=O)CC[C@H]2[C@@H]3CCC4=CC(=O)CC[C@]4(C)[C@H]3CC[C@@]21C [17-hydroxyprogesterone-caproate]
inactive: 1 nM -1.12% | 8.33 nM 1.14% | 100 nM 1.12% | 833.33 nM 1.58% | 10000 nM 5.84%

COc1cc2ncn(-c3cc(OCc4ccccc4C(F)(F)F)c(C(N)=O)s3)c2cc1OC
inactive: 1 nM -9.5% | 8.33 nM -5.03% | 100 nM -7.65% | 833.33 nM -5.41% | 10000 nM -1.95%

CCCCC1CCC(c2nc(-c3ccncc3)no2)CC1 (stereo not given)
inactive: 1 nM 1.12% | 8.33 nM 0.82% | 100 nM -0.05% | 833.33 nM 0.32% | 10000 nM 2.33%

Cn1c(=O)cc(N2CCC[C@@H](N)C2)n(Cc2cc(F)ccc2C#N)c1=O [trelagliptin]
inactive: 1 nM -1.51% | 8.33 nM 0.34% | 100 nM 1.49% | 833.33 nM -0.45% | 10000 nM 3.01%

CC(=O)O[C@]1(C(C)=O)CC[C@H]2[C@@H]3CCC4=CC(=O)CC[C@]4(C)[C@H]3CC[C@@]21C [hydroxyprogesterone-acetate]
inactive: 1 nM -3.23% | 8.33 nM 0.18% | 100 nM -2.75% | 833.33 nM 0.45% | 10000 nM 10.9%

CN(C(=O)c1ccc(F)cc1C(F)(F)F)C1CCN(c2nnc(-c3ccnn3C)c3ccccc23)CC1 [taladegib]
inactive: 1 nM 0.16% | 8.33 nM -6.09% | 100 nM -5.17% | 833.33 nM -5.9% | 10000 nM -5.54%

c1ccc(N2CCN(CCCOc3ccc4c(c3)OCO4)CC2)cc1
inactive: 1 nM -0.84% | 8.33 nM -2.11% | 100 nM -4.95% | 833.33 nM -3.5% | 10000 nM -4.64%

CN1CCN(Cc2ccc(Nc3ncc(Cl)c(Nc4ccccc4S(=O)(=O)N(C)C)n3)cc2)CC1
inactive: 1 nM 1.64% | 8.33 nM 0.81% | 100 nM 2.68% | 833.33 nM -8.19% | 10000 nM -10.2%

Cc1ccc(OCCSc2ncccn2)c(Br)c1
inactive: 1 nM -2.86% | 8.33 nM -1.79% | 100 nM -1.08% | 833.33 nM -4.19% | 10000 nM -1.49%

CCN(CC)C(=O)/C(C#N)=C/c1cc(O)c(O)c([N+](=O)[O-])c1 [entacapone]
inactive: 1 nM -0.37% | 8.33 nM -1.7% | 100 nM -1.61% | 833.33 nM -2.41% | 10000 nM -0.4%

CC(CCc1ccccc1)NCC(O)c1ccc(O)c(C(N)=O)c1 (stereo not given) [labetalol]
inactive: 1 nM -0.33% | 8.33 nM 0.13% | 100 nM 0.47% | 833.33 nM 0.67% | 10000 nM -2.41%

Cc1c(C(=O)NCCCO)cnn1-c1nc(-c2cccc(C(F)(F)F)c2)cs1
inactive: 1 nM 2.55% | 8.33 nM 3.83% | 100 nM 3.4% | 833.33 nM 5.36% | 10000 nM -0.86%

CCC(=O)O[C@@H]1CC(=O)O[C@H](C)C/C=C/C=C/[C@H](O)[C@H](C)C[C@H](CC=O)[C@H](O[C@@H]2O[C@H](C)[C@@H](O[C@H]3C[C@@](C)(O)[C@@H](OC(=O)CC)[C@H](C)O3)[C@H](N(C)C)[C@H]2O)[C@H]1OC [midecamycin]
inactive: 1 nM -1.27% | 8.33 nM -3.06% | 100 nM -2.36% | 833.33 nM -0.5% | 10000 nM -0.33%

COc1ccc2cc3[n+](cc2c1OC)CCc1cc2c(cc1-3)OCO2 [berberine]
inactive: 1 nM -11.8% | 8.33 nM -10.1% | 100 nM -11% | 833.33 nM -3.86% | 10000 nM -3.62%

CC(C)CC(=O)Nc1n[nH]c2c1CN(C(=O)C1CCN(C)CC1)C2(C)C
inactive: 1 nM 0.53% | 8.33 nM -0.22% | 100 nM 0.24% | 833.33 nM 0.59% | 10000 nM 1.78%

Nc1nc(Nc2ccc(S(N)(=O)=O)cc2)nn1C(=O)c1c(F)cccc1F
inactive: 1 nM 2.48% | 8.33 nM 1.33% | 100 nM 0.15% | 833.33 nM -0.22% | 10000 nM 10.8%

Oc1ccc(O)cc1 [hydroquinone]
inactive: 1 nM -0.8% | 8.33 nM 2.88% | 100 nM 1.25% | 833.33 nM 1.2% | 10000 nM 1.62%

CC(C)(C)NCC(O)c1ccc(O)c(CO)c1 (stereo not given) [albuterol]
inactive: 1 nM -4.08% | 8.33 nM -2.63% | 100 nM -5.03% | 833.33 nM -4.97% | 10000 nM -3.93%

Cc1csc(-c2nnc(Nc3ccc(Oc4ncccc4-c4ccnc(N)n4)cc3)c3ccccc23)c1
inactive: 1 nM -1.03% | 8.33 nM -3.23% | 100 nM -5.41% | 833.33 nM -4.07% | 10000 nM -4.59%

CCCCOc1ccc(C(=O)CCN2CCCCC2)cc1 [dyclonine]
inactive: 1 nM 2.76% | 8.33 nM 3.66% | 100 nM 3.14% | 833.33 nM 3.62% | 10000 nM -0.75%

COc1ccc(N(C)c2nc(C)nc3ccccc23)cc1 [verubulin]
inactive: 1 nM 0.84% | 8.33 nM 2.34% | 100 nM -2.32% | 833.33 nM 2.89% | 10000 nM 2.5%

Cc1c(NC(=O)OC[C@@H]2COCCN2)cn2ncnc(Nc3ccc4c(cnn4Cc4cccc(F)c4)c3)c12
inactive: 1 nM 0.31% | 8.33 nM -2.14% | 100 nM -2.74% | 833.33 nM -8.47% | 10000 nM -10.8%

Nc1ccn([C@H]2CO[C@@H](CO)S2)c(=O)n1 [apricitabine]
inactive: 1 nM 0.27% | 8.33 nM 2.59% | 100 nM 0.92% | 833.33 nM 2.02% | 10000 nM -3.28%

O=C(NO)c1ccc2[nH]c(=O)c(CCCc3ccccc3)nc2c1
inactive: 1 nM 1.82% | 8.33 nM 3.66% | 100 nM 0.97% | 833.33 nM 1.93% | 10000 nM -2.66%

NC(=S)N/N=C/c1coc2ccccc2c1=O.[Cl][Cu][Cl]
inactive: 1 nM 0.84% | 8.33 nM -0.38% | 100 nM 1.98% | 833.33 nM -0.55% | 10000 nM 2.4%

CC(C)C(=O)Oc1ccc(CO)cc1[C@H](CCN(C(C)C)C(C)C)c1ccccc1 [fesoterodine]
inactive: 1 nM -1.73% | 8.33 nM -0.18% | 100 nM -0.25% | 833.33 nM -2.34% | 10000 nM 0.84%

CC(C)(C=O)Cc1cc(C(C)(C)C)c(O)c(C(C)(C)C)c1
inactive: 1 nM 3.54% | 8.33 nM 2.95% | 100 nM 2.75% | 833.33 nM 2.01% | 10000 nM 1.01%

Nc1nc(Cl)nc2c1ncn2[C@@H]1O[C@H](CO)[C@@H](O)[C@H]1O [2-chloroadenosine]
inactive: 1 nM 1.66% | 8.33 nM 0.54% | 100 nM -0.34% | 833.33 nM -0.32% | 10000 nM -2.2%

CS(=O)(=O)c1ccc(Cn2c3c(c4cc(F)cc(F)c42)CCCC3CC(=O)O)cc1 (stereo not given)
inactive: 1 nM 0.13% | 8.33 nM -0.29% | 100 nM -0.12% | 833.33 nM 1.36% | 10000 nM -1.55%

C[C@@H](c1ccc2nccn2c1)n1nnc2ncc(-c3cnn(C)c3)nc21 [savolitinib]
inactive: 1 nM 0.39% | 8.33 nM -0.4% | 100 nM -0.3% | 833.33 nM 0.87% | 10000 nM 1.9%

FC(F)(F)c1ccccc1-c1cc(C(F)(F)F)c2[nH]c(C3=NOC4(CCCCC4)C3)nc2c1
inactive: 1 nM -0.82% | 8.33 nM 0.77% | 100 nM -0.98% | 833.33 nM -2.13% | 10000 nM -3.97%

Cc1cc(=O)n(-c2ccccc2)[nH]1 [N-demethylantipyrine]
inactive: 1 nM 6.19% | 8.33 nM -3.23% | 100 nM -4.99% | 833.33 nM -2.77% | 10000 nM -2.87%

Cn1ncnc1COc1nn2c(-c3cc(F)ccc3F)nnc2cc1C(C)(C)C
inactive: 1 nM 3.33% | 8.33 nM 3.4% | 100 nM 3.15% | 833.33 nM 1.53% | 10000 nM 0.81%

O=C(NCC1CCOCC1)c1cnc(Nc2ccc(Cl)cc2Cl)nc1C(F)(F)F
inactive: 1 nM -0.74% | 8.33 nM 0.36% | 100 nM 0.86% | 833.33 nM 1.5% | 10000 nM 3.56%
